This is an account of results in the supplement of paper PMC12669032.

The first assay relates to Bifidobacterium longum subsp. longum. Description: growth AUC relative to DMSO control (median of replicates) (fraction); higher = more growth (less inhibition), active = hit call of the paper. Particulars: 20 µM; 24 h;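 active = AUC reduced over 20% with Padj below 0.05 in at least 2 of 3 replicates; inactive = otherwise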. In a few lines:
(§1)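 In round-bottom 96-well plates sealed with pierced gas-permeable seals, gut bacterial monocultures in mGAM were grown anaerobically at 37 °C from OD600 0.05 with 20 µM compound (1% DMSO). OD600 readings were taken hourly for 24 h, and the minimum OD was set to 0. Area under the growth curve was then normalised to the plate median of solvent-only wells, or to row and column medians on the industrial chemical plate. The value given is the median of three biological replicates grown on separate days.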
With `Nc1cccc(O)c1`, the “growth AUC” value was 1.06 (inactive).

For `CCc1cccc(C)c1NC(C)C(=O)O` (racemic), the “growth AUC” value is 1.04 (inactive).

In the case of `CCc1ccc(C(c2ccc(CC)cc2)C(Cl)Cl)cc1`, the “growth AUC” value is 0.972 (inactive).

Take `CC(C)N(C(=O)CS(=O)CC(=O)O)c1ccc(F)cc1` (stereo not drawn): the “growth AUC” value was 1.03 (inactive).

As to `O=[N+]([O-])c1ccc(Oc2c(Cl)cc(Cl)cc2Cl)cc1`, the “growth AUC” value is 0.985 (inactive).

For `CCOC(=O)c1nc(C(Cl)(Cl)Cl)n(-c2ccc(Cl)cc2Cl)n1`, the “growth AUC” value was 0.983 (inactive).

Consider `Cc1ccc2c(c1)[C@H](Nc1nc(N)nc(C(C)F)n1)[C@@H](C)C2` (stereo partly drawn), for which the “growth AUC” value was 1.03 (inactive).

For `CCCCCCCC(=O)Oc1c(Br)cc(C#N)cc1Br`, the “growth AUC” value is 1.06 (inactive).

Consider `CCNc1nc(N)[nH]c(=O)n1`, for which the “growth AUC” value was 0.986 (inactive).

With `CN(C)C(=O)Nc1cc(C(C)(C)C)on1`, the “growth AUC” value was 1.01 (inactive).

Consider `O=C(NC(=O)c1c(F)cccc1F)Nc1cc(C(F)(F)F)cc(C(F)(F)F)c1Cl`, for which the “growth AUC” value was 0.819 (inactive).

Consider `COC(=O)CSc1cc(N=c2sc(=O)n3n2CCCC3)c(F)cc1Cl`, for which the “growth AUC” value was 0.985 (inactive).

On to `CCN(Cc1c(F)cccc1Cl)c1c([N+](=O)[O-])cc(C(F)(F)F)cc1[N+](=O)[O-]`, for which the “growth AUC” value was 0.909 (inactive).

For the compound `CCNC(=O)[C@@H](C)OC(=O)Nc1ccccc1`, the “growth AUC” value was 0.976 (inactive).

Turning to `CON=C(Cc1cccnc1)c1ccc(Cl)cc1Cl`, the “growth AUC” value was 0.998 (inactive).

With `COC(=O)Nc1ccc(Cl)c(Cl)c1`, the “growth AUC” value is 0.84 (inactive).

For `CC[N+](CC)(CC(=O)Nc1c(C)cccc1C)Cc1ccccc1.O=C([O-])c1ccccc1`, the “growth AUC” value was 0.98 (inactive).

For `CC(C)(C)[C@@H](O)[C@@H](Cc1ccc(Cl)cc1)n1cncn1` (mixture of isomers), the “growth AUC” value is 1.09 (inactive).

As to `COCC(=O)N(c1c(C)cccc1C)C(C)C(=O)O` (stereo not drawn), the “growth AUC” value was 0.951 (inactive).

As for `COC(=O)c1ccccc1S(=O)(=O)NC(=O)n1nc(OCC(C)O)n(C)c1=O` (stereo not drawn), the “growth AUC” value is 0.956 (inactive).

Consider `CCOC(=O)Cc1[nH]nc2ccc(Cl)cc12`, for which the “growth AUC” value is 0.989 (inactive).

As to `CCCCCCCC/C=C\CCCCCCCC(N)=O`, the “growth AUC” value is 0.849 (inactive).

In the case of `COC1CCC2(CC1)NC(=O)C(c1cc(C)ccc1C)=C2OC1OC(CO)C(O)C(O)C1O` (stereo not drawn), the “growth AUC” value is 1 (inactive).

Turning to `COC(=O)c1ccc(C(F)(F)F)nc1S(=O)(=O)[N-]C(=O)Nc1nc(OC)cc(OC)n1.[Na+]`, the “growth AUC” value was 0.938 (inactive).

Consider `COC1CCC2(CC1)NC(=O)C(c1cc(C)ccc1C)=C2O` (stereo not drawn), for which the “growth AUC” value is 1.09 (inactive).

As for `O=C(Nc1ccc(O)cc1-c1ccc(Cl)cc1)c1cccnc1Cl`, the “growth AUC” value was 1.01 (inactive).

Take `Cc1nn(C)c(F)c1C(=O)Nc1ccccc1C(C)CC(C)C` (stereo not drawn): the “growth AUC” value was 0.992 (inactive).

Regarding `O=C(NCc1ncc(C(F)(F)F)cc1Cl)c1c(Cl)cccc1Cl`, the “growth AUC” value is 1.04 (inactive).

For `CC1COc2ccccc2N1C(=O)C(Cl)Cl` (stereo not drawn), the “growth AUC” value was 1.03 (inactive).

`CCc1cccc(C)c1NC(=O)C(=O)O`: the “growth AUC” value was 1.02 (inactive).

Regarding `Cc1[nH]oc(=O)c1N=Nc1ccccc1Cl`, the “growth AUC” value was 1.04 (inactive).

Turning to `COc1ccccc1C(=O)NS(=O)(=O)c1ccc(C(=O)NC2CC2)cc1`, the “growth AUC” value is 0.954 (inactive).

As to `O=C(O)c1ccc(Cl)cc1Cl`, the “growth AUC” value is 0.699 (inactive).

`CCCCCCCC/C=C\CCCCCCCCCCCCC`: the “growth AUC” value was 0.964 (inactive).

Consider `COC(=O)COc1ccc(Cl)cc1C`, for which the “growth AUC” value was 0.805 (inactive).

With `CC(C)OC(=O)N[C@H](C(=O)N[C@H](C)c1nc2ccc(F)cc2s1)C(C)C`, the “growth AUC” value is 1.06 (inactive).

For `CCNc1nc(N)nc(Cl)n1`, the “growth AUC” value is 1 (inactive).

Regarding `Cc1nn(C)c(OCC(=O)c2ccccc2)c1C(=O)c1ccc(Cl)cc1Cl`, the “growth AUC” value was 0.992 (inactive).

As for `Cc1cc(C)c(C2=C(O)C3(CCCC3)OC2=O)c(C)c1`, the “growth AUC” value is 1.04 (inactive).

In the next assay the test system is Clostridium difficile. The assay is described as above. As to conditions: 20 µM; 24 h. The gist of the method: as §1
As for `Nc1cccc(O)c1`, the “growth AUC” value was 1.03 (inactive).

Regarding `CCc1cccc(C)c1NC(C)C(=O)O` (racemic), the “growth AUC” value is 1.03 (inactive).

Take `CCc1ccc(C(c2ccc(CC)cc2)C(Cl)Cl)cc1`: the “growth AUC” value was 1.03 (inactive).

`CC(C)N(C(=O)CS(=O)CC(=O)O)c1ccc(F)cc1` (stereo not drawn): the “growth AUC” value is 1.01 (inactive).

Regarding `O=[N+]([O-])c1ccc(Oc2c(Cl)cc(Cl)cc2Cl)cc1`, the “growth AUC” value is 1.02 (inactive).

`CCOC(=O)c1nc(C(Cl)(Cl)Cl)n(-c2ccc(Cl)cc2Cl)n1`: the “growth AUC” value is 0.983 (inactive).

As for `Cc1ccc2c(c1)[C@H](Nc1nc(N)nc(C(C)F)n1)[C@@H](C)C2` (stereo partly drawn), the “growth AUC” value was 0.998 (inactive).

In the case of `CCCCCCCC(=O)Oc1c(Br)cc(C#N)cc1Br`, the “growth AUC” value is 1.02 (inactive).

Take `CCNc1nc(N)[nH]c(=O)n1`: the “growth AUC” value was 0.999 (inactive).

Turning to `CN(C)C(=O)Nc1cc(C(C)(C)C)on1`, the “growth AUC” value is 0.987 (inactive).

Consider `O=C(NC(=O)c1c(F)cccc1F)Nc1cc(C(F)(F)F)cc(C(F)(F)F)c1Cl`, for which the “growth AUC” value was 1.02 (inactive).

Regarding `COC(=O)CSc1cc(N=c2sc(=O)n3n2CCCC3)c(F)cc1Cl`, the “growth AUC” value was 0.982 (inactive).

Turning to `CCN(Cc1c(F)cccc1Cl)c1c([N+](=O)[O-])cc(C(F)(F)F)cc1[N+](=O)[O-]`, the “growth AUC” value was 0.99 (inactive).

With `CCNC(=O)[C@@H](C)OC(=O)Nc1ccccc1`, the “growth AUC” value is 1.03 (inactive).

In the case of `CON=C(Cc1cccnc1)c1ccc(Cl)cc1Cl`, the “growth AUC” value was 1 (inactive).

For `COC(=O)Nc1ccc(Cl)c(Cl)c1`, the “growth AUC” value was 0.978 (inactive).

For the compound `CC[N+](CC)(CC(=O)Nc1c(C)cccc1C)Cc1ccccc1.O=C([O-])c1ccccc1`, the “growth AUC” value was 1.04 (inactive).

For the compound `CC(C)(C)[C@@H](O)[C@@H](Cc1ccc(Cl)cc1)n1cncn1` (mixture of isomers), the “growth AUC” value is 0.938 (inactive).

`COCC(=O)N(c1c(C)cccc1C)C(C)C(=O)O` (stereo not drawn): the “growth AUC” value was 0.95 (inactive).

With `COC(=O)c1ccccc1S(=O)(=O)NC(=O)n1nc(OCC(C)O)n(C)c1=O` (stereo not drawn), the “growth AUC” value is 0.951 (inactive).

`CCOC(=O)Cc1[nH]nc2ccc(Cl)cc12`: the “growth AUC” value is 1 (inactive).

`CCCCCCCC/C=C\CCCCCCCC(N)=O`: the “growth AUC” value is 1.01 (inactive).

Turning to `COC1CCC2(CC1)NC(=O)C(c1cc(C)ccc1C)=C2OC1OC(CO)C(O)C(O)C1O` (stereo not drawn), the “growth AUC” value was 1.02 (inactive).

With `COC(=O)c1ccc(C(F)(F)F)nc1S(=O)(=O)[N-]C(=O)Nc1nc(OC)cc(OC)n1.[Na+]`, the “growth AUC” value is 1.05 (inactive).

For `COC1CCC2(CC1)NC(=O)C(c1cc(C)ccc1C)=C2O` (stereo not drawn), the “growth AUC” value was 1.02 (inactive).

In the case of `O=C(Nc1ccc(O)cc1-c1ccc(Cl)cc1)c1cccnc1Cl`, the “growth AUC” value was 1.03 (inactive).

On to `Cc1nn(C)c(F)c1C(=O)Nc1ccccc1C(C)CC(C)C` (stereo not drawn), for which the “growth AUC” value is 0.982 (inactive).

For `O=C(NCc1ncc(C(F)(F)F)cc1Cl)c1c(Cl)cccc1Cl`, the “growth AUC” value is 1 (inactive).

For the compound `CC1COc2ccccc2N1C(=O)C(Cl)Cl` (stereo not drawn), the “growth AUC” value was 0.875 (inactive).

As to `CCc1cccc(C)c1NC(=O)C(=O)O`, the “growth AUC” value is 0.972 (inactive).

With `Cc1[nH]oc(=O)c1N=Nc1ccccc1Cl`, the “growth AUC” value was 0.964 (inactive).

`COc1ccccc1C(=O)NS(=O)(=O)c1ccc(C(=O)NC2CC2)cc1`: the “growth AUC” value is 0.985 (inactive).

Turning to `O=C(O)c1ccc(Cl)cc1Cl`, the “growth AUC” value is 0.997 (inactive).

On to `CCCCCCCC/C=C\CCCCCCCCCCCCC`, for which the “growth AUC” value was 1.05 (inactive).

Consider `COC(=O)COc1ccc(Cl)cc1C`, for which the “growth AUC” value is 0.989 (inactive).

As to `CC(C)OC(=O)N[C@H](C(=O)N[C@H](C)c1nc2ccc(F)cc2s1)C(C)C`, the “growth AUC” value was 0.942 (inactive).

On to `CCNc1nc(N)nc(Cl)n1`, for which the “growth AUC” value was 1.03 (inactive).

In the case of `Cc1nn(C)c(OCC(=O)c2ccccc2)c1C(=O)c1ccc(Cl)cc1Cl`, the “growth AUC” value was 0.947 (inactive).

As to `Cc1cc(C)c(C2=C(O)C3(CCCC3)OC2=O)c(C)c1`, the “growth AUC” value is 1.04 (inactive).
